KDM5B inh: Primary screen for KDM5B Histone Demethylases FDH-coupled qHTS; Lysine-specific demethylase 5B (Homo sapiens), Q9UGL1; KDM5B demethylase, FDH-coupled NADH fluorescence (FDH is formaldehyde dehydrogenase); Potency, µM (doses to about 57.7 µM), most hits filed as inhibitors; 2.6% of 220,000 active; AID 1347165, 2019; also: nearly all actives have a fitted effect of over 70% in size
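KDM5BΔAP (200 nM final) in 50 mM HEPES pH 7.5, 0.01% Tween-20 was preincubated 10 min at RT with compound over a concentration range. Substrate mix (H3K4me3 12.5 µM, α-KG 25 µM, Fe²⁺, ascorbate, NAD⁺, FDH) was added, and NADH fluorescence change over 30 min gave dose-response curves.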
IP6K1 inh: Primary qHTS assay for small molecule inhibitors of Inositol hexaphosphate kinase 1 (IP6K1) | Inositol hexakisphosphate kinase 1 (Homo sapiens), Q92551 | IP6K1 kinase, ADP-Glo luminescence, 2 h; hits give low values | activity change, % (series mostly up to about 58 µM) | 0.81% of 140,000 active | AID 1645851, 2021; in the data active = activity change below about -25%
Target sequence (Q92551 whole entry, looked up): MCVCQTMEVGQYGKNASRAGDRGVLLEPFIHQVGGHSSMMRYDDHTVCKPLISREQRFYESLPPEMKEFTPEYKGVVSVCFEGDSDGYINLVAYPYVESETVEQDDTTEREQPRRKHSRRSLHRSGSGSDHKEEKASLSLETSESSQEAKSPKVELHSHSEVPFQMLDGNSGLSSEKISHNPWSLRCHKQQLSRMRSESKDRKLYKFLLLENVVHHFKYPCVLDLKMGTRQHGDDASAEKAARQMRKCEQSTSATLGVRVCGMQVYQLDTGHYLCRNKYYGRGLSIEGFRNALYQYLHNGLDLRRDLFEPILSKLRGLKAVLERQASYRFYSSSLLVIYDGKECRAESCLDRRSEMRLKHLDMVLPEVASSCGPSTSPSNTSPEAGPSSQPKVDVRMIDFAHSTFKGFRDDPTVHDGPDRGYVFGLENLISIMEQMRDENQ
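ADP-Glo luminescence measures ADP made by human IP6K1 during a 2 h RT reaction with ATP/IP6 (mix at 1.3 mM/130 uM); top library doses 57.5 and 19.1 uM final.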
SNCA expr inhib: Primary qHTS assay for inhibitors of alpha-synuclein gene (SNCA) expression | HEK-293 SNCA-luciferase knock-in, luminescence, 24 h | Potency, µM (series often up to 57.2 µM), usual class: inhibitors | 0.17% of 140,000 active | AID 1671194, 2021; also: nearly all actives have a fitted effect of over 45% in size
HEK293 viab: GF-AFC viability counterscreen for inhibitors of alpha-synuclein gene (SNCA) expression | HEK-293-SNCA-luc viability, GF-AFC fluorescence, 24 h | 0.12% of 150,000 active | Potency, µM (series often up to 57.1 µM), usual class: cytotoxic; also: nearly all actives have a fitted effect of over 30% in size
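HEK-293-SNCA-luc cells (1500/well) plated 24 h, then exposed 24 h to a dilution series; GF-AFC added 30 min at 37C, fluorescence 405/540 nm; normalised to medium-only and DMSO wells, Hill fit.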
Numbers stand for hits; - = inactive; ? = inconclusive; . = no result shown; ! = a repeat was not active. A selection: hits, their analogues and other compounds. The true share with any hit is near 2.8%. Unless noted, calls follow the shape of the dose curve; as a rule, active = well fitted curve in the direction sought with a large enough effect; inconclusive = small, poorly fitted or top-dose-only effect, or another doubt; inactive = no such curve, though single readings can be large; an effect the other way counts as inactive or inconclusive.

SMILES | KDM5B inh | IP6K1 inh | SNCA expr inhib | HEK293 viab
CCN(CC)c1nc2ccccc2nc1C(=O)Nc1ccccc1F | - | . | . | .
CCOc1ccccc1CN1CCN(C(=O)c2ccccn2)CC1CCO (configuration not stated) | 20µM | - | - | -
CC1=C[C@@H](CNCCN(C)C)[C@H](C(C)C)C[C@H]1Cc1nnc(-c2ccc(C)cc2)o1 | - | - | - | -
CCCCCNC(=O)c1nnn2cc(C)[nH]c(=O)c12 | - | - | - | -
CN(C)c1ccc(-c2nnc([C@H]3CCN(CC4CC4)C3)o2)cc1 | 32µM | - | - | -
O=C(C1CCCC1)N1CCCN(c2nc3ncccc3o2)CC1 | 28.2µM | - | - | -
CC(=O)Nc1ccc(NC(=O)c2c(C)oc3ccn(Cc4ccc(F)cc4)c(=O)c23)cc1 | 28µM | - | - | -
COCCNC(=O)c1ccc2c(c1)N(C)C(CC(=O)N1CCC(N)CC1)CO2 (configuration not stated) | 28µM | - | - | -
COc1cc(F)ccc1-c1cc(C(=O)NCc2cnn(C)c2)c2c(c1)N(C)CCO2 | 40µM | - | - | -
OCc1ccc(-c2cc(-c3ccncc3)c3cncn3c2)cc1 | ? | - | - | -
O=C(c1n[nH]c2c1CN(Cc1cccnc1)CC2)N1CCOCC1 | - | - | - | -
CC(=O)N1CCC(C(=O)N2CCN3C(=O)c4cc(-c5ccc6c(c5)OCO6)ccc4NC(=O)[C@H]3C2)CC1 | ? | - | - | -
COc1cc2ncnc(Nc3ccc(F)c(Cl)c3)c2cc1O | . | - | . | -
CCC(NC(=O)c1ccc2nc(-c3ccc(F)cc3)cn2c1)c1cccnc1 (configuration not stated) | 28µM | - | - | -
COc1ccc(-c2cc(C(=O)NC3CC3)c3c(C4CCNC4)noc3n2)cc1 (configuration not stated) | 79.4µM | - | - | -
c1ccc(CN2CCn3c(nnc3C3CCNCC3)C2)cc1 | 100µM | - | - | -
COc1cncc(Nc2ncc(-c3cccnc3)c3c2OCC3)c1 | - | - | - | -
COc1ccccc1NC(=O)c1cc(=O)c2cc(C)ccc2o1 | - | . | . | .
O=C1COc2ccc(-c3ccncc3)nc2CN1Cc1ccccc1F | 35µM | - | - | -
Cc1cc(F)ccc1-c1[nH]nc2ncc(-c3ccnn3C)nc12 | ? | - | - | -
CSc1cccc(NC(=O)/C=C/c2ccc(F)cc2)c1 | - | . | . | .
COCc1nc2nccc(-c3ccsc3)n2n1 | 28µM | - | - | -
CN(C)C[C@@H]1CN(c2ncccn2)C[C@H]1NC(=O)c1cccc(Cl)c1 | 28µM | - | - | -
OCCC1CN(c2ccc(-c3nc(CCCc4ccccc4)no3)cn2)CCO1 (configuration not stated) | 20µM | - | - | -
COc1ccc(-c2cc(-c3ccc4cn[nH]c4c3)cn3cncc23)cn1 | 10µM | - | ? | -
SMILES | KDM5B inh | IP6K1 inh | SNCA expr inhib | HEK293 viab
CCCc1ccc(S(=O)(=O)N2CCc3nc4cc[nH]n4c(=O)c3C2)cc1 | 14µM | - | ? | -
COc1cc(F)ccc1-c1cc(C(=O)NCc2cccnc2)c2c(c1)N(C)CCO2 | 28µM | - | - | -
COc1ccc(-c2noc([C@@H]3CCCN3C(=O)Cc3ccccc3Cl)n2)cc1OC | 28.2µM | - | - | -
Cc1ccc(C(=O)N(CCCN)C(c2oc3cc(Cl)ccc3c(=O)c2Cc2ccccc2)C(C)C)cc1 (configuration not stated) | . | - | . | 30µM
COc1cccc(-c2ccc3c(n2)CN(Cc2ccc(F)cc2)C(=O)CO3)c1 | - | - | - | -
CS(=O)(=O)N1CCc2ccc(C(=O)NCCN3CCc4ccccc4C3)cc21 | 28.2µM | - | - | -
O=C(c1ccccc1F)N1CCCC2(C1)NC(=O)N(Cc1ccccc1)C2=O (configuration not stated) | - | - | - | -
Cc1cccc(Cn2cc3c(=O)n(CC(=O)Nc4ccc(C)c(F)c4)nc-3c3cc(F)ccc32)c1 | - | - | 22µM | -
CCNc1cc(N2CCC(CCC(=O)NC3CCCC3)CC2)ncn1 | - | - | 2.2µM | -
O=C(c1ccc(Nc2nccc(-c3cc4ccccc4s3)n2)cc1)N1CCC(N2CCCC2)CC1 | . | - | ? | 29.9µM!
COc1ccc(CCNC(=O)c2cccnc2N2CC3CC(C2)[C@H]2CCCC(=O)N2C3)cc1OC (some centres not stated) | ? | - | - | -
Cc1cccc(NC(=O)/C(C#N)=C2\CCCC2C)c1 (configuration not stated) | - | . | . | .
Cc1nn2c(c1-c1ccccc1C(C)C)N(CCC(C)C)CCC2 | 17.8µM | - | ? | ?
CC(C)(C)C(=O)N1CCCN(c2nc3ncccc3o2)CC1 | 35.5µM | - | - | -
Cn1cc(CN(C(=O)c2ccc3nc(-c4ccccc4)cn3c2)C2CC2)cn1 | ? | - | - | -
COC(=O)C1=C(C)N=C2SC=C(CC(=O)NCc3ccc(F)cc3)N2C1c1cccc(OC)c1 (configuration not stated) | - | - | - | -
CCNC(=O)C(C)NC(=O)CCc1ncc(-c2ccc(C)cc2)o1 (configuration not stated) | - | . | . | .
CCCNC(=O)N1CCCCCC1CN1CCCC1 (configuration not stated) | 25µM | - | ? | -
O=C(CCc1ncc(-c2ccccc2Cl)o1)NCC1(N2CCCCC2)CCCCC1 | - | . | . | .
CC1=C[C@@H](CNCc2ccccn2)[C@H](C(C)C)C[C@H]1Cc1nnc(-c2ccccc2)o1 | - | - | ? | ?
O=[N+]([O-])c1ccccc1S(=O)(=O)NC(c1ccccc1)c1cccs1 (configuration not stated) | - | . | . | .
COc1ccc(-c2cc(-c3cccc(C(N)=O)c3)cn3cncc23)cc1 | ? | - | - | -
COc1ccc(-c2cc(-c3ccncc3)cn3cncc23)cc1 | 40µM | - | ? | -
COc1ccc(C2Cn3nnc(-c4noc(-c5ccc(C)cc5C)n4)c3CO2)cc1 (configuration not stated) | ? | - | - | -
CCOc1c(Br)cc(C(=O)Oc2cccc(F)c2)cc1OC | - | . | . | .
O=C(c1ccc2nc(-c3ccccc3)cn2c1)N1C[C@@H]2CCC[C@H]1C2 | 22µM | - | - | -
CN1Cc2c(cc(N3CCOCC3)nc2-c2cnn(C)c2)C1=O | 39.8µM | - | - | -

Bioassay records (PubChem BioAssay)
